# Assay results: the supplement of paper PMC6555819
# Assays:
# Assay in all cases: PBM binding z-score (relative to random genomic background probes); higher = stronger binding; sequences stand for … in GC…GCGATTGACAGCGTAGAATGAAGG
# [1] = test system: RARb homodimer (NR concentration 270 nM)
# Procedure, shortened: (§1)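 On custom Agilent 4×180K arrays, double-stranded probes with 34-nt variable regions carried direct-repeat seeds, single-nucleotide variants, half-site ablations or random human genomic background. Ligand-free nuclear receptor dimers were applied for 1 h, and binding was read with antibodies against each partner (one per run). Binding z-scores come from regression-normalized fluorescence, with the random background probes as reference.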
# [2] = test system: RARg:RXRa (NR concentration 270 nM, RXRa partner concentration 90 nM)
# Procedure, shortened: as §1
# [3] = test system: RARg homodimer (NR concentration 270 nM)
# Procedure, shortened: as §1
# [4] = test system: RXRa DBDmut IVT, anti-RXR (DBD mutation: RXRa K156A/R161A, NR concentration 90 nM)
# Procedure, shortened: as §1
# [5] = test system: RXRa homodimer (NR concentration 180 nM)
# Procedure, shortened: as §1
# [6] = test system: THRa:RXRa (NR concentration 90 nM, RXRa partner concentration 90 nM)
# Procedure, shortened: as §1
# [7] = test system: THRa homodimer (NR concentration 90 nM)
# Procedure, shortened: as §1
# [8] = test system: VDR homodimer (NR concentration 270 nM)
# Procedure, shortened: as §1
Sequence,PBM binding z-score [1],PBM binding z-score [2],PBM binding z-score [3],PBM binding z-score [4],PBM binding z-score [5],PBM binding z-score [6],PBM binding z-score [7],PBM binding z-score [8]
CCTTACGGGTCACTCCAGGTTATTGCATCGGAGT,3,4.17,3.98,1.4,3.97,4.94,0.878,1.95
CCTAGTTGGTCCAGGTCACACACGCTATAGGTAC,3.15,2.68,2.73,1.35,2.64,3.72,3.98,2.54
TCTGGTAGATCAATAGAGGTTAAGAAAGTGCGCT,1.43,0.787,0.391,0.698,1.48,2.22,-0.138,0.435
ATAGACAGGTGATGAAGGTAACTCAGGCTATCAT,0.392,0.0804,0.356,-0.779,0.265,0.901,0.156,-0.14
GGAACGAGGGCATTCGAGTTGATATCATGGCGAT,0.726,1.25,1.52,2.79,0.858,3.38,-0.359,2.91
CTCCCAAGGTGAACAAGGTCGTTGATTACTATTC,2.05,1.68,1.41,0.991,1.7,3.19,2.26,2.22
TCTTGTAGATCAAGCAGGTTAAGAGAGCCTGAGT,0.0574,-0.24,-0.296,0.088,0.168,0.276,-0.531,-0.291
CTCGAAAGGTCGGTTGACGTGAGTATACGGATAA,1.53,2.54,2.8,1.06,2.29,1.21,-0.605,0.501
TCTAGTTGGTCACGGAGGTCACGCACGACGGGTA,4.76,5.46,5.23,1.28,6.17,4.05,3.31,3.06
TCTTGTAGATCAAGCAGGTTAAGTAAGCCTGAGT,0.0988,-0.201,-0.463,0.439,0.0943,0.33,-0.503,-0.0277
CCTCGTTGGTCAAGGTCACACACGCTATAGGTAC,4.51,4.58,5.23,1.8,4.83,4.05,4.37,3.86
TCTATTAGTTGATTAGGGCAATCGAAACAGCGGA,0.402,0.658,0.528,0.966,0.804,0.453,0.15,0.435
GATGCAGGGTCAGCTAGAGGCCAGAGTATGGAAA,3.34,6.65,5.08,1.24,4.39,2.95,0.228,0.522
TCTTGTAGATCAATCAGGTTAAGAAAGCCTGAGT,0.194,0.0482,-0.074,0.724,0.241,1.02,0.308,0.0655
GGAACGAGTGCAAAGTTGATAGCATCTGTCGACG,-0.159,0.335,0.145,3.22,0.874,-0.385,-0.711,1.88
CCTACTGGGCCATGCAGAGGTCATTGATCATATG,3.99,4.29,2.87,0.291,3.81,3.05,1.12,3.36
GGAACGAGGGGATTCGAGTTGATAGCATGGCGAT,-0.999,-0.337,-0.0526,-0.0556,-0.258,0.618,-0.631,0.0927
CCTTACGGGTCACTGACAGGTGATAGCATTTGGA,3.85,5.63,4.84,2.09,6.14,3.23,0.557,1.31
TCAATGAGGTTATAAGATCAGGGAACGTTGCAAA,0.57,1.52,0.993,1.75,2.19,1.84,0.0539,0.536
TCGAGTAGGGTAGTCGGGGCATTCAGCCAACATA,0.403,-0.271,-0.538,0.261,-0.197,0.368,0.185,0.229
GCATATAGGTAATACAAGGTGAAAGACCGATTGT,0.665,0.88,0.835,0.075,0.929,4.12,0.583,-0.0342
GCAGACAGGTCAAACGCAGGTAACTCAGGGTGGC,2.7,5.58,4.53,2.16,4.65,3.23,-0.195,0.795
CGAACGAGGGCATGAGTTCATAGCAAATGCCGAT,2.53,3.42,2.88,3.85,3.03,2.73,0.469,6.18
TCGAGTAGGTTACCAATGGGGCATTCAGCTTTCT,0.636,1.2,0.445,0.401,0.5,0.261,-0.612,-0.59
CTTCCAAGGTCATAGGAGGTCAGTGAAGACAGAT,5.3,7,7.48,3.89,7.13,5.26,3.21,4.49
CAAACTATGTCAAAGGTCAAAGTCGAGCCAACCA,5.04,7.01,6.39,1.75,8.43,3.81,1.14,2.88
CCTTACGGGTCACTGCAGGTTATAGCATCGGAGT,3.23,4.87,4.67,1.59,5.03,4.41,0.184,1.17
CCTAGTTGCTCAGGAGGTCACACACCGGATATGA,4.04,4.26,3.65,1.26,4.71,3.75,2.69,2.65
TCTCGGAGGACACGCAGGTCAGAGCTTTCCAGAG,2.81,2.47,3.04,0.783,1.05,2.63,1.06,1.2
